# T1: TRIM11 268-461 SPRY (domain begin residue: 268, domain end residue: 461), Q96F44
# T1 chain: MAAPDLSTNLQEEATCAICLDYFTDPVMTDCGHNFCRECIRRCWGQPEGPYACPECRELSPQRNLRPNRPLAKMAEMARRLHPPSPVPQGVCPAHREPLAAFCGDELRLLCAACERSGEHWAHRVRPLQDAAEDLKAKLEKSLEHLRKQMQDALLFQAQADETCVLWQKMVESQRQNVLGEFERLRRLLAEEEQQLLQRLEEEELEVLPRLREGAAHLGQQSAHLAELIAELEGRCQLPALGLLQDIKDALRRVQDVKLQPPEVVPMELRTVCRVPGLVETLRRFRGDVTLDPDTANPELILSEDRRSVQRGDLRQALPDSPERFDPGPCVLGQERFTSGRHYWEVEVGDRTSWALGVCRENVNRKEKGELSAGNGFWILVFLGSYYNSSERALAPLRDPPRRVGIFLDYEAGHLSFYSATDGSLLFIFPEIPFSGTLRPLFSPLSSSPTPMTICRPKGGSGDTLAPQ
# T2: TOM1L2 1-153 VHS (domain begin residue: 1, domain end residue: 153), Q6ZVM7
# T2 chain: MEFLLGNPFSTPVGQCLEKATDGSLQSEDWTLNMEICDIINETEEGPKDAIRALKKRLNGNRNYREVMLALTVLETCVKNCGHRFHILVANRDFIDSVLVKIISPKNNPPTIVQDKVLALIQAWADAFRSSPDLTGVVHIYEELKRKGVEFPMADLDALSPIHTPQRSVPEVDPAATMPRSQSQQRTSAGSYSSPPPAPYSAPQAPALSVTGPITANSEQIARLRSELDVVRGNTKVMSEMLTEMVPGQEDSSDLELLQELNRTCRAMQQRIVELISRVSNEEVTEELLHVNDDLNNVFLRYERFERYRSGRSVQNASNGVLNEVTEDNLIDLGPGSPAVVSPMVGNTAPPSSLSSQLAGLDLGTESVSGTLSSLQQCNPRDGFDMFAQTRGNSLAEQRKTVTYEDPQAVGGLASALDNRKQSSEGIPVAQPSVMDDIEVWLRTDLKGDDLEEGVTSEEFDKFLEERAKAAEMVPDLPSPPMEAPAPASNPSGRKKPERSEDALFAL
# T3: TOM1L1 1-150 VHS (domain begin residue: 1, domain end residue: 150), O75674
# T3 chain: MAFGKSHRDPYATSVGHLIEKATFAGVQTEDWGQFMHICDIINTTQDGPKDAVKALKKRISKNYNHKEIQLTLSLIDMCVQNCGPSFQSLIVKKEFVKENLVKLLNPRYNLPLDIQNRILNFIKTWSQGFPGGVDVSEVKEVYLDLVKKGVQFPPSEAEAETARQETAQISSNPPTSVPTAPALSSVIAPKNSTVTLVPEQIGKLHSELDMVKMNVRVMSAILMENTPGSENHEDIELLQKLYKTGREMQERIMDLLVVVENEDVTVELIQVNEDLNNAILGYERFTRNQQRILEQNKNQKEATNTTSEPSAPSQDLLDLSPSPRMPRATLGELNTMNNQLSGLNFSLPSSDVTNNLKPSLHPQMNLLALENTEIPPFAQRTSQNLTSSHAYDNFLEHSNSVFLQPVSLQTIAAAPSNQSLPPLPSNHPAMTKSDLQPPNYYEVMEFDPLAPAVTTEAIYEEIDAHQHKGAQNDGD
# Assays:
# Test in all cases: phage ELISA signal ratio (GST-PRM binding over GST background); higher = stronger binding of peptide-phage to the PRM
# [1] = target: T1, TRIM11 268-461 SPRY (domain begin …
# Method in brief: (§1)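 Approximately 48 individual clones from selection rounds 4 and 5 were tested by phage ELISA, and those scoring positive were sequenced. They came from five rounds of selecting an M13 phage library of randomized, cysteine-free, glycine-flanked hexadecapeptides on the gene-8 major coat protein against human peptide recognition domains fused to the C-terminus of glutathione S-transferase (GST) in 96-well plates. Each figure in the table is the ELISA signal on the GST-domain fusion relative to the signal on GST alone.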
# [2] = target: T2, TOM1L2 1-153 VHS (domain begin residue: …
# Method in brief: as §1
# [3] = target: T3, TOM1L1 1-150 VHS (domain begin residue: …
# Method in brief: as §1
# [4] = target: TRIM25 439-630 SPRY (domain begin residue: 439, domain end residue: 630), Q14258
# Method in brief: as §1
# [5] = target: TOM1 1-153 VHS (domain begin residue: 1, domain end residue: 153), O60784
# Method in brief: as §1
# [6] = target: TRIM21 268-465 SPRY (domain begin residue: 268, domain end residue: 465), P19474
# Method in brief: as §1
# [7] = target: TRIM7 324-511 SPRY (domain begin residue: 324, domain end residue: 511), Q9C029
# Method in brief: as §1
# [8] = target: TRIM30 281-496 SPRY (domain begin residue: 281, domain end residue: 496)
# Method in brief: as §1
# TRIM25 439-630 SPRY (domain begin residue: 439, domain end residue: 630), Q14258, sequence (Q14258 whole entry): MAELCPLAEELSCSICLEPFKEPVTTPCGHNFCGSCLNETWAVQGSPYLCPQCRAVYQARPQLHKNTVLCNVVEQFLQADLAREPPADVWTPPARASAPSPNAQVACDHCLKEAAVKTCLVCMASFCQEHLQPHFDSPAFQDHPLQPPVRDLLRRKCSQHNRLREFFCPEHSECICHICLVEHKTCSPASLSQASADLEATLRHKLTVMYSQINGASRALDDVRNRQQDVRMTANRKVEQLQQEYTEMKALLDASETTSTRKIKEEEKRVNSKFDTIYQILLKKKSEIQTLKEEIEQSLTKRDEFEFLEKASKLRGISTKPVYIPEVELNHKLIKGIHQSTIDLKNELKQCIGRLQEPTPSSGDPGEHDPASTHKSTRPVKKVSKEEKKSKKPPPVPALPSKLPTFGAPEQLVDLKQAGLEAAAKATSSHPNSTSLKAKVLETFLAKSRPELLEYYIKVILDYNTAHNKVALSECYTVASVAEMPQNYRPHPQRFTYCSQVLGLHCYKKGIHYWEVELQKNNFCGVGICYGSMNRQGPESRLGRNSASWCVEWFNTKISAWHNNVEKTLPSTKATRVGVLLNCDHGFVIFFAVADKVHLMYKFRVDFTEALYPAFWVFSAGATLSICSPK
# TOM1 1-153 VHS (domain begin residue: 1, domain end residue: 153), O60784, sequence (O60784 whole entry): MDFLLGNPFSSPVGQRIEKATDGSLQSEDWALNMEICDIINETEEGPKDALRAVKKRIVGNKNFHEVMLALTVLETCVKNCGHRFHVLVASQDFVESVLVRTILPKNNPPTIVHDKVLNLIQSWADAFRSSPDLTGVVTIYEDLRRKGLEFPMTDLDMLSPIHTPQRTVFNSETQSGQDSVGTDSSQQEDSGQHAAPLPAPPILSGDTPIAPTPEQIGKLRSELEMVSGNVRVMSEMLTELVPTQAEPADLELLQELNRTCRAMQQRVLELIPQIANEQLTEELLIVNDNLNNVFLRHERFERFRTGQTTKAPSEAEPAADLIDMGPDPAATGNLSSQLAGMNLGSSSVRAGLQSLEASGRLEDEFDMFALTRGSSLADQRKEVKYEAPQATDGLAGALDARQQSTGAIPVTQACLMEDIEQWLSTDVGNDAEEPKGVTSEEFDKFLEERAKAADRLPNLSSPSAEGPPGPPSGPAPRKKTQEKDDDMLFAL
# TRIM21 268-465 SPRY (domain begin residue: 268, domain end residue: 465), P19474, sequence (P19474 whole entry): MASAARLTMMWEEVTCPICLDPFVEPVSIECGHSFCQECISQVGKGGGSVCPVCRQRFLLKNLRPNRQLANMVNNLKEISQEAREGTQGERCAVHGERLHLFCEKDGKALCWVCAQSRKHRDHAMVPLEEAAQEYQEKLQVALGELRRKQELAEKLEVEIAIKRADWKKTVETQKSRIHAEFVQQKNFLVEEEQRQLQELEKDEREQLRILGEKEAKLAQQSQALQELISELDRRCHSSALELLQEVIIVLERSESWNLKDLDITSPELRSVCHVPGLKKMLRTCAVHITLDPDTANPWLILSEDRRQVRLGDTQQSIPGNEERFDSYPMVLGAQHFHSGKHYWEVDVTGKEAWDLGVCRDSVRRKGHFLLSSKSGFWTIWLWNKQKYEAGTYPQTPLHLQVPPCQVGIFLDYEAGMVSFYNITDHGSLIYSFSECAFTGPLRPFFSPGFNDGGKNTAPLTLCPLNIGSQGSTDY
binder,measurement,setting,value
QFFLFQSAPSWVLQPI,phage ELISA signal ratio,[1],13.8
TEMWTPAQQALWAYIT,phage ELISA signal ratio,[2],8.79
NNNWWMQWHVEEHEME,phage ELISA signal ratio,[3],4.26
VVGDGMAFERWFQDFE,phage ELISA signal ratio,[4],14.5
PWWLEYEMPITRESPV,phage ELISA signal ratio,[5],4.45
KVNTFHFMDPPDWLTH,phage ELISA signal ratio,[1],14.3
MPDGWWDQYSWEHIAE,phage ELISA signal ratio,[4],15.7
WEMTLMEEAWATKFEV,phage ELISA signal ratio,[6],29.9
LERKIAWAQQLWKYFV,phage ELISA signal ratio,[7],6.97
ETDKWVPSYLWWANYS,phage ELISA signal ratio,[3],16.8
YQDWDWDPEMKRMVVS,phage ELISA signal ratio,[2],4.04
KWNDDDWWTYFVSQVE,phage ELISA signal ratio,[2],20.3
DDHLWHPSFKWWDEYV,phage ELISA signal ratio,[3],15.8
DVIPWDTWNFWREQDF,phage ELISA signal ratio,[8],9.37
GLASYFADNYHLIFSE,phage ELISA signal ratio,[2],22.4
MMFAGLGTPNPYEVTT,phage ELISA signal ratio,[2],16.9
ADGWGWYENWVWPASM,phage ELISA signal ratio,[3],4.28
MDWYDMYGTTWDMIPG,phage ELISA signal ratio,[4],10.7
LEWTWYDTWTWPEESQ,phage ELISA signal ratio,[3],22
EWWLSYDPHWVETISA,phage ELISA signal ratio,[5],5.42
DRKLSQQELALWAYII,phage ELISA signal ratio,[2],27.7
QHDWAPSYLWWDEWTM,phage ELISA signal ratio,[3],20.5
QTPLEAFWEAYDSISW,phage ELISA signal ratio,[2],23.1
TVFWDGMYDWPVEMDI,phage ELISA signal ratio,[4],21
VGTFMFGEMPSWVVST,phage ELISA signal ratio,[1],19.6
HRFVYMEQLPSWLFAV,phage ELISA signal ratio,[1],23
PFTYYSSEMYPWYIFG,phage ELISA signal ratio,[1],11.1
DMLDWSWTEEVELWFQ,phage ELISA signal ratio,[3],24.5
YQMSWMPSEIWWLNYV,phage ELISA signal ratio,[3],9.38
